# Test results as given in PubChem BioAssay (Tox21).
# “And” between values parts separate entries of the source, which are not always exact repeats. Equal values may be shown once. Results filed as inconclusive are left out. A call without a number means that no potency is given here. More than one record can exist for a structure, and the calls need not agree. The source made the active and inactive calls. Unless noted, the call rests on the fitted dose curve; in most records, active means well fitted curve in the direction sought with a large enough effect in the repeat runs; inconclusive means weak or mixed curves; inactive means no such curve, though single readings can be large; an effect the other way counts as inactive or inconclusive.
# Columns and labels:
# [1] = qHTS assay to identify small molecule antagonists of the thyroid receptor (TR) signaling pathway - cell viability counter screen (AID 743064); further: nearly all actives have a fitted effect of over 50% in size; further: potency means the concentration at half of the fitted maximal effect
# In short: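 GH3.TRE-Luc rat pituitary cells carrying a TRE-luciferase reporter were treated with compound plus 1 nM T3 (final) for 23.5 h at 37 °C. Viability was then read in the same wells by CellTiter-Fluor fluorescence after a further 30 min.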
# [2] = qHTS assay to identify small molecule antagonists of the thyroid receptor (TR) signaling pathway (AID 743065); further: nearly all actives have a fitted effect of over 55% in size; further: potency means the concentration at half of the fitted maximal effect
# In short: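 GH3.TRE-Luc rat pituitary cells (two TREs driving luciferase) were dosed with compound, then stimulated with 1 nM T3 (final) for 23.5 h at 37 C. ONE-Glo luminescence was the read-out, with CellTiter-Fluor fluorescence as the cytotoxicity counter-screen.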
# [3] = test system: thyroid hormone receptor (rat, GH3 cells); assay: qHTS assay to identify small molecule agonists of the thyroid receptor (TR) signaling pathway (AID 743066; calls by dose curve)
# [4] = qHTS assay to identify small molecule antagonists of the estrogen receptor alpha (ER-alpha) signaling pathway - cell viability counter screen (AID 743074; calls by dose curve;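 further: HEK293 cells carrying ER-alpha-UAS-bla reporter stimulated with 17beta-estradiol; nearly all actives have a fitted effect of over 45% in size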; further: potency means the concentration at half of the fitted maximal effect)
# [5] = qHTS assay to identify small molecule antagonists of the estrogen receptor alpha (ER-alpha) signaling pathway using the BG1 cell line - cell viability counter screen (AID 743081);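 further: compound given together with 17beta-estradiol as the ER stimulus; nearly all actives have a fitted effect of over 45% in size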; further: potency means the concentration at half of the fitted maximal effect
# Aromatase (Homo sapiens) = Aromatase (Homo sapiens) (UniProt P11511); assay: qHTS assay to identify aromatase inhibitors (AID 743083); further: nearly all actives have a fitted effect of over 55% in size; further: potency means the concentration at half of the fitted maximal effect
# [6] = qHTS assay to identify aromatase inhibitors - cell viability counter screen (AID 743084);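 further: cells stimulated with testosterone during compound exposure; nearly all actives have a fitted effect of over 55% in size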; further: potency means the concentration at half of the fitted maximal effect
# [7] = target: Aryl hydrocarbon receptor (Homo sapiens) (UniProt P35869); assay: qHTS assay to identify small molecule that activate the aryl hydrocarbon receptor (AhR) signaling pathway (AID 743085); further: nearly all actives have a fitted effect of over 15% in size; further: potency means the concentration at half of the fitted maximal effect;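 on activation: HG2L7.5c1 human HepG2 liver cells with stably integrated DRE-driven firefly reporter; series mostly up to about 70 µM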
# In short: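 HepG2 cells (HG2L7.5c1) stably carrying a firefly luciferase reporter driven by 20 dioxin responsive elements were exposed to compound for 24 h at 37C after a 5 h settling period; luminescence rise (ONE-Glo) indicated activation.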
# [8] = qHTS assay to identify small molecule that activate the aryl hydrocarbon receptor (AhR) signaling pathway - cell viability counter screen (AID 743086); further: nearly all actives have a fitted effect of over 45% in size; further: potency means the concentration at half of the fitted maximal effect
# In short: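 HepG2-AhR-luc (HG2L7.5c1) cells, 4000/well, treated 24 h at 37 C with compound; viability measured as CellTiter-Fluor fluorescence after 30 min in the same wells as the luciferase read.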
# [9] = target: Peroxisome proliferator-activated receptor gamma (Homo sapiens) (UniProt P37231); assay: qHTS assay to identify small molecule agonists of the peroxisome proliferator-activated receptor gamma (PPARg) signaling pathway (AID 743094; active means well fitted activation curve with a large enough effect in the signal ratio in the repeat runs, not every such curve was filed as active; the % refers to the signal ratio; further: potency means the concentration at half of the fitted maximal effect)
# In short: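 Compounds dissolved in DMSO were added to PPARg UAS-bla HEK293H cells for 17 h at 37C, and reporter expression was quantified by fluorescence intensity after 1 h with LiveBLAzer B/G FRET substrate.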
# [10] = target: Peroxisome proliferator-activated receptor gamma (Homo sapiens) (UniProt P37231); assay: qHTS assay to identify small molecule antagonists of the peroxisome proliferator-activated receptor gamma (PPARg) signaling pathway (AID 743191; calls by dose curve; further: nearly all actives have a fitted effect of over 30% in size; further: potency means the concentration at half of the fitted maximal effect)
# In short: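 GeneBLAzer PPARg UAS-bla HEK293H cells, 5 h post-plating, exposed to compounds 17 h at 37C. LiveBLAzer B/G FRET substrate added for 1 h at room temperature; beta-lactamase reporter read by fluorescence intensity.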
# [11] = qHTS assay to identify small molecule antagonists of the peroxisome proliferator-activated receptor gamma (PPARg) signaling pathway - cell viability counter screen (AID 743194); further: nearly all actives have a fitted effect of over 55% in size; further: potency means the concentration at half of the fitted maximal effect
# In short: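 Cytotoxicity counter screen in PPARg-bla HEK293H cells, same wells as reporter assay. Compounds plus 50 nM rosiglitazone (final) for 17 h at 37 C, then viability read by CellTiter-Glo luminescence.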
# [12] = qHTS assay for small molecule agonists of the antioxidant response element (ARE) signaling pathway (AID 743202; active means well fitted activation curve with a large enough effect in the signal ratio in the repeat runs, not every such curve was filed as active; the % refers to the signal ratio; further: potency means the concentration at half of the fitted maximal effect)
# In short: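 Agonist mode reporter screen: HepG2 cells with ARE-controlled beta-lactamase are incubated with test compounds for 16 h at 37 C, and beta-lactamase activity is measured as fluorescence of cleaved B/G FRET substrate.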
# [13] = qHTS assay for small molecule agonists of the antioxidant response element (ARE) signaling pathway - cell viability counter screen (AID 743203; calls by dose curve; further: nearly all actives have a fitted effect of over 55% in size; further: potency means the concentration at half of the fitted maximal effect)
# In short: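 Following 16 hrs of compound treatment at 37C, HepG2 cells with an ARE-controlled beta-lactamase gene were lysed with CellTiter-Glo. Luminescence was read after 30 min at room temperature.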
# [14] = qHTS assay for small molecule activators of the heat shock response signaling pathway - cell viability counter screen (AID 743209); further: nearly all actives have a fitted effect of over 50% in size
# In short: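 Readout: CellTiter-Glo luminescence, 30 min at room temperature. System: HSE-bla HeLa cells, 1500/well, plated overnight. Treatment: compounds in DMSO, 5 h at 37 C.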
# [15] = qHTS assay for small molecule activators of the heat shock response signaling pathway (AID 743210; active means well fitted activation curve with a large enough effect in the signal ratio in the repeat runs, with a control signal flat, not every such curve was filed as active; the % refers to the signal ratio;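 further: HeLa cells with beta-lactamase reporter driven by heat shock elements; series mostly up to about 63 µM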)
# In short: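 Quantitative high-throughput format using an engineered HeLa line in which heat shock response elements drive beta-lactamase; after 5 h with compound, cells received a B/G FRET substrate and fluorescence was read.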
# [16] = target: Estrogen receptor (Homo sapiens) (UniProt P03372); assay: qHTS assay to identify small molecule antagonists of the estrogen receptor alpha (ER-alpha) signaling pathway (AID 743069; active means well fitted curve in the direction sought with a large enough effect in the signal ratio in the repeat runs, not every such curve was filed as active; the % refers to the signal ratio)
# In short: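 Reporter cells (ER-alpha-bla, HEK293 background) are conditioned overnight in stripped-serum medium (2% charcoal-stripped FBS). Compound and 17beta-estradiol exposure runs 18 hr at 37C, 5% CO2.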
# [17] = target: Estrogen receptor (Homo sapiens) (UniProt P03372); assay: qHTS assay to identify small molecule agonists of the estrogen receptor alpha (ER-alpha) signaling pathway (AID 743075; calls by dose curve;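 further: HEK293 GripTite cells with ER-alpha and UAS-driven beta-lactamase reporter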)
# [18] = target: Estrogen receptor (Homo sapiens) (UniProt P03372); assay: qHTS assay to identify small molecule agonists of the estrogen receptor alpha (ER-alpha) signaling pathway using the BG1 cell line (AID 743079); further: nearly all actives have a fitted effect of over 20% in size
# [19] = qHTS assay to identify small molecule antagonists of the estrogen receptor alpha (ER-alpha) signaling pathway using the BG1 cell line (AID 743080; calls by dose curve;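 further: BG1 cells stimulated with 17beta-estradiol alongside compound; series mostly up to about 70 µM; nearly all actives have a fitted effect of over 25% in size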)
# In short: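 BG1-Luc-4E2 cells (endogenous full-length ER-alpha, stable 4×ERE-luciferase) were starved 5 days in phenol-red-free medium with 10% charcoal-stripped FBS, plated 24 h, then given compound plus 17beta-estradiol for 21.5 h at 37 C; ONE-Glo luminescence read after 30 min.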
# Aryl hydrocarbon receptor (Homo sapiens), sequence (P35869 whole entry, looked up): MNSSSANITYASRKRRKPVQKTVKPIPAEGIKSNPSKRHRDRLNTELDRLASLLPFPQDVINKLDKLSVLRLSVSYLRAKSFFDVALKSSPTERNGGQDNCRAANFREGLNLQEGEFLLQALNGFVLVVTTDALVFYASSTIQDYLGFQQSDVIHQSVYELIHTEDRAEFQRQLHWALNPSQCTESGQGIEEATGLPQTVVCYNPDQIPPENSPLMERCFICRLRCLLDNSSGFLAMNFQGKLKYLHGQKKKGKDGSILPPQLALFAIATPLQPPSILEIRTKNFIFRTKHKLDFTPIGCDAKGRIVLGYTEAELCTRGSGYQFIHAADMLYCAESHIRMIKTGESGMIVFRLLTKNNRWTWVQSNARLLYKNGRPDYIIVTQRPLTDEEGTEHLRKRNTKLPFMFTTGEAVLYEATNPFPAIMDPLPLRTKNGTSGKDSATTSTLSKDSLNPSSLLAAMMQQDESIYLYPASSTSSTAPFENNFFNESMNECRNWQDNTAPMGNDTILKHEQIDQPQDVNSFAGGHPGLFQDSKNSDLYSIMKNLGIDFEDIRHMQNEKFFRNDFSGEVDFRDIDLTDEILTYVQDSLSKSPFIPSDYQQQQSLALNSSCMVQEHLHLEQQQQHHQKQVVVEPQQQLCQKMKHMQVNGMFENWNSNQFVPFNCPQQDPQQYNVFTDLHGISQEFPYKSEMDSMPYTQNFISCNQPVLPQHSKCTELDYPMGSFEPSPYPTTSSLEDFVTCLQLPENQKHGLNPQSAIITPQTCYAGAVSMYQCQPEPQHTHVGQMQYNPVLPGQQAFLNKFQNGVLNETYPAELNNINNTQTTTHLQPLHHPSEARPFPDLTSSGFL
# Peroxisome proliferator-activated receptor gamma (Homo sapiens), sequence (P37231 whole entry, looked up): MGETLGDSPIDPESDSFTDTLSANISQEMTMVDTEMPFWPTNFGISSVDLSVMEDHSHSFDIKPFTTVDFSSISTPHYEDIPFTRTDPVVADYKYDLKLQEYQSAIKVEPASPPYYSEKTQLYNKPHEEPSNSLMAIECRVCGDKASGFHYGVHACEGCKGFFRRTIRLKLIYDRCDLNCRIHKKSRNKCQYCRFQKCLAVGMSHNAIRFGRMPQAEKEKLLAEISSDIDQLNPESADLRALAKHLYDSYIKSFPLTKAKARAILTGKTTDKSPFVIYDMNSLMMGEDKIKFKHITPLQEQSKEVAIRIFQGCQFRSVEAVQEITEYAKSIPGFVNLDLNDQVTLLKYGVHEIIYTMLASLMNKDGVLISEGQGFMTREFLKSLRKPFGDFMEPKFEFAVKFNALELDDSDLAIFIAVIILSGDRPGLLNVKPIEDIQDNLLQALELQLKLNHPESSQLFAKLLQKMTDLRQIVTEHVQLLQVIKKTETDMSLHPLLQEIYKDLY
# Estrogen receptor (Homo sapiens), sequence (P03372 whole entry, looked up): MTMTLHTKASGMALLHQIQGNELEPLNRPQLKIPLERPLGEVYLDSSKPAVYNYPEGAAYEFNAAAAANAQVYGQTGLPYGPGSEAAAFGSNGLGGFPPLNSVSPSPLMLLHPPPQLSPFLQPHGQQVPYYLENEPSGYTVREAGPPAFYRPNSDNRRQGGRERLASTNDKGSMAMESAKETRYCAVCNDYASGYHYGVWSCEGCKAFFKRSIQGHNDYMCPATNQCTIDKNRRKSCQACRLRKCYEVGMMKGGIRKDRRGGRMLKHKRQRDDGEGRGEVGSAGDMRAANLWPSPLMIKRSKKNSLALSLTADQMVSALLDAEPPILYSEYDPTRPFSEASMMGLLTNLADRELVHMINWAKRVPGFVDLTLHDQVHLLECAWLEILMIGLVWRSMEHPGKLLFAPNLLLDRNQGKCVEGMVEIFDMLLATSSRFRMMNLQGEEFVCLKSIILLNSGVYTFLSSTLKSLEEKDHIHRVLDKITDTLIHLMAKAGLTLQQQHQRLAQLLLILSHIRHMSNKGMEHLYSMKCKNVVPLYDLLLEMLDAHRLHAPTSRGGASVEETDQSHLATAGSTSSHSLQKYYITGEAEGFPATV
# Aromatase (Homo sapiens), sequence (P11511 whole entry, looked up): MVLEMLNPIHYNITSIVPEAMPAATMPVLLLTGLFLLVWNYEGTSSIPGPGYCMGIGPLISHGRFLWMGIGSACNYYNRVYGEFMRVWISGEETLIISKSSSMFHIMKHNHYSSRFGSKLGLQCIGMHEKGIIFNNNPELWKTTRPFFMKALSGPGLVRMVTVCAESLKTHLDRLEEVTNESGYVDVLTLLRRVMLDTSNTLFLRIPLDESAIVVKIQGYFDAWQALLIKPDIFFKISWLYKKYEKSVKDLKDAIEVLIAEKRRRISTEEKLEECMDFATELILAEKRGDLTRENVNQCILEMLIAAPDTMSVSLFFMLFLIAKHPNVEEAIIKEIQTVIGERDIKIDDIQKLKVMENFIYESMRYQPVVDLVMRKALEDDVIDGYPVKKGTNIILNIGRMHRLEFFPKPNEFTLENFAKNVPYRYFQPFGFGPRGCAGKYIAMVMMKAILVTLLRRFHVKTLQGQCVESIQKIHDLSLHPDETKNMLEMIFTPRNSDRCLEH
SMILES,Potency [1],Potency [2],Potency [3],Potency [4],Potency [5],Potency (Aromatase (Homo sapiens)),Potency [6],Potency [7],Potency [8],Potency [9],Potency [10],Potency [11],Potency [12],Potency [13],Potency [14],Potency [15],Potency [16],Potency [17],Potency [18],Potency [19]
Cc1ncc[nH]1,inactive,inactive,inactive,inactive,inactive,inactive,inactive,inactive and 48.5 µM (active),inactive,inactive,inactive,inactive,inactive,inactive,inactive,inactive,–,–,–,–
O=C(c1ccc(OCCN2CCCCC2)cc1)c1c(-c2ccc(O)cc2)sc2cc(O)ccc12,6.68 µM (active) and 4.33 µM (active) and 6.11 µM (active),6.68 µM (active) and 4.86 µM (active),inactive,23.9 µM (active) and 49 µM (active) and 54.9 µM (active),8.41 µM (active) and 10.9 µM (active) and 13.7 µM (active),11.9 nM (active) and 3.9 nM (active) and 4.3 nM (active),29.8 µM (active) and 34.4 µM (active),inactive,21.1 µM (active) and 21.7 µM (active) and 19.3 µM (active),–,–,55 µM (active) and 15.5 µM (active) and 26.6 µM (active),–,61.2 µM (active) and 17.2 µM (active) and 29.8 µM (active),inactive,inactive,–,–,–,–
COC(=O)CCC(=O)OC,inactive,inactive,inactive,inactive,inactive,inactive,inactive,–,–,inactive,–,inactive,inactive,inactive,inactive,–,inactive,inactive,inactive,inactive
c1ccc2sc(SSN3CCOCC3)nc2c1,15.3 µM (active) and 24.3 µM (active),13.7 µM (active) and 15.4 µM (active),inactive,inactive,inactive,5.44 µM (active),6.84 µM (active),30.6 µM (active),inactive,5.48 µM (active),–,inactive,–,–,inactive,–,inactive,inactive,inactive,inactive
CCCc1c(OCCCCc2nn[nH]n2)ccc(C(C)=O)c1O,inactive,23.7 µM (active) and 61.1 µM (active),inactive,inactive,inactive,inactive,inactive,–,–,2.19 µM (active),8.71 µM (active),inactive,–,inactive,inactive,inactive,–,inactive,inactive,inactive
COc1c(Cl)c(Cl)c(Cl)c(Cl)c1Cl,inactive,inactive,inactive,inactive,inactive,inactive,inactive,inactive,inactive,–,–,inactive,inactive,inactive,inactive,inactive,–,–,–,–
OCCO,inactive,inactive,inactive,inactive,inactive,inactive,inactive,inactive,–,inactive,–,inactive,inactive,inactive,inactive,inactive,inactive,inactive,inactive,inactive
O=Cc1ccccc1O,inactive,inactive,inactive,–,inactive,inactive,inactive,inactive,–,inactive,–,inactive,inactive,inactive,inactive,–,inactive,inactive,–,inactive
O=C(O)c1ccccc1Nc1cccc(C(F)(F)F)c1,inactive,23.7 µM (active) and 27.3 µM (active),inactive,inactive,inactive,inactive,inactive,inactive,–,inactive,–,inactive,54.5 µM (active),inactive,inactive,inactive,–,inactive,inactive,inactive
Cc1cccc(N(C)C(=S)Oc2ccc3ccccc3c2)c1,inactive,inactive,inactive,inactive,inactive,inactive,inactive,–,inactive,inactive,–,inactive,–,inactive,inactive,inactive,inactive,inactive,–,–
OC1CCCCCCCCCCC1,inactive,inactive,inactive,inactive,inactive,inactive,inactive,inactive,inactive,inactive,inactive,inactive,inactive,inactive,inactive,inactive,inactive,inactive,inactive,inactive
COC(C)COC(C)COC(C)CO (stereo not given),inactive,inactive,inactive,inactive,inactive,inactive,inactive,inactive,inactive,inactive,–,inactive,inactive,inactive,inactive,inactive,inactive,inactive,inactive,inactive
CCCCCCCCCC(=O)OC,inactive,inactive,inactive,inactive,inactive,inactive,inactive,inactive,inactive,inactive,inactive,inactive,inactive,inactive,inactive,inactive,–,–,–,–
CC(C)=CCCC(C)CCO (stereo not given),inactive,inactive,inactive,inactive,inactive,inactive,inactive,inactive,inactive,inactive,–,inactive,inactive,inactive,inactive,inactive,inactive,inactive,inactive,inactive
